In all, about 390,000 compounds went through this assay and about 4,700 (1.2%) were called active. Another 4% or so got no clear call; they are omitted. Many of the other results were omitted from the sample, so actives are more common in it than they were. Unmarked numbers belong to inactive results. Calls follow the shape of the dose curve; as a rule, active = well fitted inhibition curve with a large enough effect; inconclusive = small, poorly fitted or top-dose-only effect, or another doubt; inactive = no such curve, though single readings can be large or run the other way.
Each compound was assayed against DNA polymerase eta (Homo sapiens) (UniProt Q9Y253) (assay: qHTS for Inhibitors of Polymerase Eta). Conditions: recombinant Pol eta, fluorescent DNA replication assay; series mostly up to 114 µM; activity change, negative = inhibition: at the top concentration.
Text: The Y-family of DNA polymerases, such as Pol eta, are specifically involved in DNA repair. Pol eta copies undamaged DNA with a lower fidelity than other DNA-directed polymerases. However, it accurately replicates UV-damaged DNA; when thymine dimers are present, this polymerase inserts the complementary nucleotides in the newly synthesized DNA, thereby bypassing the lesion and suppressing the mutagenic effect of UV-induced DNA damage. […] Thus, while pol eta's (and most likely iota's) normal function is to protect humans against the deleterious consequences of DNA damage, under certain conditions they can have deleterious effects on human health. As a consequence, we propose to utilize a high throughput replication assay to identify small molecule inhibitors of pol eta. In a collaboration between the National Institute of Child Health & Human Development (NICHD) and NIH Chemical Genomics Center, a high-throughput, fluorescent screen was developed to screen the NIH Molecular Libraries Small Molecule Repository (MLSMR). This screen is used to identify inhibitors of pol eta. NIH Chemical Genomics Center [NCGC] NIH Molecular Libraries Probe Centers Network [MLPCN] MLPCN Grant: MH090825 Assay Submitter (PI): Roger Woodgate, NICHD)
Three microliters of reagents (buffer in column 3 and 4 as negative control and 10 nM Pol eta in columns 1, 2, and 5-48) were dispensed into a 1,536-well black solid-bottomed plate. Compounds (23 nL) were transferred via Kalypsys pin tool equipped with 1536-pin array. The plates were then incubated for 15 min at room temperature, and 1 µL substrate (50 nM final concentration) was added to start the reaction and kinetically read twice at 0 min and 10 min on the Viewlux reader
% is scaled to controls: 0 for no effect and ±100 for the full control effect; potency is read from the fitted curve at half-maximal effect.

Sequence of DNA polymerase eta (Homo sapiens) (Q9Y253 whole entry, looked up): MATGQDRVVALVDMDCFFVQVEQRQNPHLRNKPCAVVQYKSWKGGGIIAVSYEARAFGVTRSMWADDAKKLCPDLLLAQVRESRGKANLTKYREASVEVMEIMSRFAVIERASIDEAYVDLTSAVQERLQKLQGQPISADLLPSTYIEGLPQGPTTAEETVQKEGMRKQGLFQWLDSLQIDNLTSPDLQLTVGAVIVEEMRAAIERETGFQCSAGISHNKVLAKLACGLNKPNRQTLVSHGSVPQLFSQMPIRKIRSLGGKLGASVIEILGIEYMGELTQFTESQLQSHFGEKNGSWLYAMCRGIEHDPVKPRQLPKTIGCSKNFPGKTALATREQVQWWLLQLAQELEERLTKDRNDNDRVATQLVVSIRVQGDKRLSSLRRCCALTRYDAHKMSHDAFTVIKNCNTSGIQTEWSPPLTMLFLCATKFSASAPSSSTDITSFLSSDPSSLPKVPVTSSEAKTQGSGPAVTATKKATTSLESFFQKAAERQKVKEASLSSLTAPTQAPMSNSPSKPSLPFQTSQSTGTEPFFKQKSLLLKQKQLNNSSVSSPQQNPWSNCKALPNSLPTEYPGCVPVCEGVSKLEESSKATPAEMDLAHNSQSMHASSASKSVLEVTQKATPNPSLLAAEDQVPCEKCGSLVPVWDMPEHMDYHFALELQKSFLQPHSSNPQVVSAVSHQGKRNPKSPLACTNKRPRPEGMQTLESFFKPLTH

SMILES	Potency	activity change, negative = inhibition [%]
CCOC(=O)c1c(C)[nH]c(CCC(=O)NCCCN2CCN(c3cc(C)ccc3C)CC2)c1C		-20.8
COc1ccccc1-c1nnc(C2CCN(C(=O)c3ccc(Cl)cc3)CC2)o1		-19.5
Cc1ccc(-n2c(=O)c3cccnc3n2CC(=O)NCc2ccc(F)cc2)cc1C		-22.2
Cc1ccc(CNC(=O)CCc2c(C)nc3nc(CNC(=O)OC(C)(C)C)nn3c2C)cc1		-10.2
CCOC(=O)C1C(=O)C=C(c2ccc(OC)cc2)CC1c1ccco1 (configuration not stated)		-5.95
Cc1ccccc1-c1nc2scc(CCNC(=O)C(=O)Nc3ccc(F)cc3F)n2n1		-18.1
O=C(O)CCC(=O)N(Cc1cccs1)Cc1cccs1	20 µM (active)	
COc1ccccc1CNCc1ccc(C(=O)O)s1		-19.3
N#CCC(=O)N/N=C/c1ccc(SCC(=O)Nc2ccccc2)o1		-11.6
COCCCNc1nc2c(-c3cccc(C(F)(F)F)c3)nnn2c2ccccc12		-9.1
Cc1cccc(Nc2nc(C)nc(N)c2S(=O)(=O)c2ccccc2)c1		-6.89
O=C(CCS(=O)(=O)c1ccc(Br)cc1)NCCc1ccc(Cl)cc1	20 µM (active)	
CSC1=N/C(=C\C=C\c2cccs2)C(=O)S1	17.8 µM (active)	
COc1ccc(OCC(=O)Nc2cccc(C(=O)OCc3cc(=O)n4nc(C)sc4n3)c2)cc1		-20.5
CCOc1ccccc1NC(=O)c1ccc2c(c1)CCN2S(=O)(=O)c1ccc(C)cc1		-20.4
Cc1csc2nc(COc3ccc(NC(=O)COc4ccccc4)cc3)cc(=O)n12		-12.8
CCCCNC(=O)c1cc(-c2ccc(Cl)c(Cl)c2)on1		-6.17
Cc1cc(C(=O)COc2ccccc2[N+](=O)[O-])c(C)n1-c1cccc(S(=O)(=O)N2CCOCC2)c1		-19
COCCCn1c(Cc2csc(Nc3cccc(Cl)c3)n2)nnc1SCC(=O)OC1CCCCC1	7.94 µM (active)	
COc1ccccc1CNC(=O)c1ccc(CS(=O)c2ccccc2Cl)o1 (configuration not stated)		-22.6
Cn1c(=O)c2c(SCC(=O)N3CCc4ccccc43)nc(-c3ccc(Cl)cc3)nc2n(C)c1=O		-13.8
COCCSc1nnc(NC(=O)c2cc(OC)c(OC)cc2[N+](=O)[O-])s1		1.04
O=C(c1ccc(CS(=O)Cc2ccccc2Cl)o1)N1CCN(c2ccccc2)CC1 (configuration not stated)		-11
CCOc1ccc(CNC(=O)c2cc(-c3ccc(Cl)s3)nc3ccccc23)cc1		-8.47

SMILES	Potency	activity change, negative = inhibition [%]
CCOC(CNC(=O)C1CCN(S(=O)(=O)c2ccc3nc4c(c(C(=O)O)c3c2)CC(C)CC4)CC1)OCC (configuration not stated)	31.6 µM (active)	
COc1ccc(CC(=O)Nc2sc(Cc3ccccc3)c(C)c2C(N)=O)cc1		-6.32
O=C(NC1CCCCC1)C1CCCN(S(=O)(=O)c2ccc(Br)s2)C1 (configuration not stated)		-5.27
COc1ccccc1NC(=O)COC(=O)Cc1ccc(S(=O)(=O)N2CCCCC2)s1		-22.4
CCOC(=O)C1=C(C)OC(N)=C(C#N)C1c1cncc(-c2ccc(F)cc2)c1 (configuration not stated)		-10.5
O=C(CC1N=C2c3ccccc3N=C(SCc3ccc(F)cc3)N2C1=O)NCc1cccs1 (configuration not stated)		-19.4
COCCNC(=O)CSc1c(C)cnc2c1c(=O)n(C)c(=O)n2C		-26.6
CC(=O)N1CCc2cc(S(=O)(=O)NC(Cc3ccccc3)C(=O)NCc3ccc(C)cc3)ccc21 (configuration not stated)		-6.24
Cc1ccc(N2NC(=O)/C(=C/C=C/c3ccco3)C2=O)cc1C	79.4 µM (active)	
Cc1cc2nc(-c3ccc(NC(=O)c4cc5ccccc5o4)cc3)oc2cc1C		-5.19
CCS(=O)(=O)C1=NSC2=NC(=O)/C(=C\c3ccc(OS(=O)(=O)c4ccccc4)cc3)C(=N)N21	20 µM (active)	
CCc1nnc(NC(=O)CCC(=O)NCc2ccccc2OC)s1		-7.14
CCOC(=O)Cc1csc(NC(=O)COc2ccc3c(C)cc(=O)oc3c2)n1	31.6 µM (active)	
CCOC(=O)c1ccc(CN(Cc2ccccc2)S(=O)(=O)c2ccc(Cl)cc2)cc1		-2.81
COc1cc(Nc2nc(-c3ccc(OC)c(OC)c3)nc3ccccc23)cc(OC)c1		2.81
C=CC1C(OC2OC(CO)C(O)C(O)C2O)OC=C(C(=O)OC)C1CC1CC(=O)CC(CC(=O)CCc2ccc(O)cc2)O1 (configuration not stated)		-1.73
CN1OC(COC(=O)c2ccc(Cl)cc2)CC1c1ccccc1 (configuration not stated)		-10
Cc1ccccc1S(=O)(=O)N1[C@@H](c2cccc(Cl)c2)C(C(=O)O)=CC[C@H]1c1ccc(Cl)cc1	89.1 µM (active)	
Cc1ccc(NC(=O)c2cc(-c3ccc(C)o3)nc3ccccc23)nc1	22.4 µM (active)	
Cc1noc(C)c1NC(=O)Nc1cccc2c1O[C@H](CN(C)C(=O)Nc1ccccc1)[C@@H](C)CN([C@H](C)CO)C2=O		-18.9
CCOC(=O)c1ccc(N2C(=O)c3[nH]nc(-c4ccccc4)c3C2c2ccc(C(C)C)cc2)cc1 (configuration not stated)		-24.7
COc1ccccc1CNC(=O)CCCCn1c(=O)c2ccccc2n(CC(=O)Nc2cc(Cl)ccc2C)c1=O		8.51
Cc1cc(C)cc(Oc2c(C(F)(F)F)oc3cc(OCC(=O)O)ccc3c2=O)c1	35.5 µM (active)	
